Compound activity as filed in PubChem.
Pf growth 96h: P. falciparum growth inhibition at 96 hours; P. falciparum luciferase reporter growth, 96 h; Potency, µM (doses to about 28.7 µM), for inactives: top-dose activity change, negative = inhibition, hits mostly inhibitors; 6.9% of 320,000 active; AID 504834; note: potency is the fitted concentration of half-maximal effect; % is set by controls: 0 for no effect and ±100 for the full control effect
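Erythrocytes infected with luciferase-expressing P. falciparum were dispensed at 2% hematocrit and 0.05% parasitemia (final), then incubated with compounds 96 hours at 37 C in 5% CO2. Luminescence after detection reagent addition reported growth.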
Shiga toxin inh: blocks Shiga toxin action in Vero cells. inhibition, % at 38.7 µM. 9.2% of 290,000 active. Vero cells, Shiga toxin protein synthesis inhibition reporter; in the data active = inhibition mostly above about 28%, no sharp cut-off; inactive = mostly below about 43%; note: 0% is about no effect
HCV inh: blocks hepatitis C virus. Huh7.5.1 HCVcc-Cre infection, luciferase reporter, 44 h. Potency, µM (highest dose often 41.8 µM), inactives show at the highest dose activity change, negative = inhibition, usual class: inhibitors. 3.4% of 340,000 active. AID 651820; note: potency is the fitted concentration of half-maximal effect; % is set by controls: 0 for no effect and ±100 for the full control effect
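Compounds are dispensed onto cells plated 4 h earlier at 1,000 per well, with HCVcc-Cre virus (about 0.5 moi) added next. Following 44 h of culture, luminescent signal is measured for 15 sec after 15 min with substrate at room temperature.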
Cycloheximide cs: counter-screen for Shiga toxin inhibitors: cycloheximide protein synthesis inhibition | cell reporter, cycloheximide protein synthesis inhibition counterscreen | max response, % | 12% of 300,000 active | AID 2314; in the data active = max response mostly above about 13%, no sharp cut-off; inactive = mostly below about 14%; note: read at 38.3 µM for the half of the compounds with a filed dose; 0% is about no effect
Pf growth 48h: P. falciparum growth inhibition at 48 hours (one generation); Potency, µM (series often up to 28.7 µM), for inactives: at the top dose activity change, negative = inhibition, usual class: inhibitors; P. falciparum luciferase growth in erythrocytes, 48 h; 5.9% of 310,000 active; note: potency is the fitted concentration of half-maximal effect; % is set by controls: 0 for no effect and ±100 for the full control effect
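Luciferase-expressing P. falciparum in infected erythrocytes (2% hematocrit, 0.1% parasitemia final) in RPMI 1640/0.5% Albumax were exposed to compound for 48 hours at 37 C, 5% CO2; growth read as luminescence.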
AMA1 RON2 block: AMA1-RON2 (P. falciparum) interaction inhibition; AlphaScreen AMA1-biotinylated RON2 peptide binding; Potency, µM (series often up to 58.2 µM), without a hit: top-dose activity change, negative = inhibition, usual class: inhibitors; AID 720542; 0.2% of 360,000 active;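 note: potency is the fitted concentration of half-maximal effect; 0% = vehicle wells and -100% = peptide control; nearly all actives have a fitted effect of over 45% in size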
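AMA1 (3D7) with his tag at 25 nM final met compounds first, then biotinylated RON2 peptide at 25 nM; detection used donor plus acceptor beads, 10 µg/mL apiece, read by AlphaScreen after 30 min at room temperature.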
HCV inh confirm: confirmation of hepatitis C virus inhibitors; shares compounds with HCV inh; HCVcc-Cre infectious virus cell assay, luciferase, inhibition; Potency, µM (series often up to 41.8 µM), for the others: at the top dose activity, negative = inhibition, hits mostly inhibitors; 78% of 640 active; note: potency is the fitted concentration of half-maximal effect; nearly all actives have a fitted effect of over 80% in size
HCV host tox: counter-screen for HCV inhibitors: host cell cytotoxicity; shares compounds with HCV inh; HCV host cell line cytotoxicity counterscreen; Potency, µM (series often up to 41.8 µM), for inactives: at the top dose activity change, negative = cytotoxicity, hits mostly inhibitors; 22% of 640 active; AID 720576;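 note: potency is the fitted concentration of half-maximal effect; 44 h compound exposure; % is set by controls: 0 for no effect and ±100 for the full control effect; nearly all actives have a fitted effect of over 55% in size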
* = called active by the depositor; i = inactive; ? = inconclusive; . = no result given; [ ] = another dose, or the depositor's remark. Compounds with a hit are over-represented: about 21% of the library has one in this group of screens. Unless noted, calls come from the whole dose curve; as a rule, active = well fitted curve in the direction sought with a large enough effect; inconclusive = small, poorly fitted or top-dose-only effect, or another doubt; inactive = no such curve, though single readings can be large; an effect the other way counts as inactive or inconclusive.

SMILES | Pf growth 96h | Shiga toxin inh | HCV inh | Cycloheximide cs | Pf growth 48h | AMA1 RON2 block | HCV inh confirm | HCV host tox
CCOc1ccccc1NC(=O)/C=C/c1ccccc1[N+](=O)[O-] | ? | 6.2 | ? | 45.4* | 54.0% | -2.9%[2.32 µM] | ? | 26.7%
N=C1/C(=C\c2ccc(OC(=O)c3ccco3)cc2)C(=O)N=C2SC(N3CCCCC3)=NN12 | 11.7% | 30.3 | 19.5% | 0.5 | -6.5% | 110.4% | . | .
COc1ccc(C(C(=O)NC2CCCC2)N(C(=O)c2ccco2)c2cc3c(cc2C(C)=O)OCO3)cc1 (stereo not drawn) | -10.1% | -4.6 | 15.5% | -1.3 | -25.3% | -14.2% | . | .
Cc1cc(C(=O)COC(=O)c2ccc(O)cc2O)c(C)n1-c1ccccc1 | 289.9% | . | ? | . | 123.8% | 9.4%[11.6 µM] | 17.7µM* | -35.1%
CC(Nc1cc(N2CCNCC2)ccc1[N+](=O)[O-])c1ccccc1 (stereo not drawn) | 34.6% | 9.2 | 3.55µM* | 6.0 | -24.8% | ? | ? | 55.3%
COc1cc(-c2nnc(-c3ccccc3)o2)cc(OC)c1OC | ? | 10.8 | ? | 5.8 | ? | 20.6% | 14.1µM* | 12.1%
COc1ccc2c(c1)CCc1c-2nc2ccccc2c1N1CCOCC1 | ? | 4.8 | 4.47µM* | -0.2 | ? | 9.5% | -21.4% | -50.5%
COc1ccc(OC)c(NC(=O)Cc2csc(NC(=O)Nc3ccccc3OC)n2)c1 | -70.7% | . | 8.91µM* | . | ? | -26.8% | 9.95µM* | 37.4%
C=C(c1ccc(O)cc1)c1ccc(O)cc1 | -6.8% | 0.4 | 8.91µM* | 10.8 | -12.6% | -8.9% | 14.1µM* | 42.4%
O=C(Nc1ccccc1)Nc1nnc([C@@H]2C[C@H](O)[C@@H](CO)O2)s1 | . | . | . | . | . | -4.2% | . | .
Cc1ccc2c(c1)Cc1nc3ccccc3nc1-2 | ? | 52.2 | -8.9% | 2.6 | i | 27.0% | . | .
CCOc1c(OC)ccc2c3c(c(=O)oc12)CCCC3 | -26.6% | -1.1 | ? | 0.7 | . | -4.5% | . | .
CCCCNC(=O)c1onc(CSc2ccccc2CC)c1C(=O)O | ? | 25.1 | 14.1% | 6.6 | ? | 0.2% | . | .
Cn1nc(C(F)(F)F)c2cc(NC(=O)OCc3ccc(C(C)(C)C)cc3)sc21 | -32.9% | -9.9 | ? | -4.8 | . | -16.8% | 25µM* | ?
Cc1cc(C)cc(NC(=O)[C@H](NC(=O)[C@@H]2Cc3ccccc3CN2)c2ccccc2)c1 | ? | 12.8 | -20.1% | 7.9 | ? | 16.2% | . | .
CCOc1ccc(N2C(=O)CC(Sc3ccccc3C(=O)O)C2=O)c([N+](=O)[O-])c1 (stereo not drawn) | 2.3% | 1.6 | -5.9% | 5.1 | -0.9%[5.75 µM] | 6.4% | . | .
Cn1c(-c2ccsc2)c(-c2cccs2)c2cc(-c3ccc4cc[nH]c4c3)ccc21 | ? | . | 1.12µM* | . | 2.08µM* | 0.0% | 11.2µM* | -34.8%
CC(C)(C)NC(=O)c1ccc(COc2ccc(Cl)cc2Cl)o1 | ? | 19.1 | ? | -2.0 | -9.6%[0.00184 µM] | 12.0% | . | .
O=C(O)C1CCC(CNS(=O)(=O)c2ccccc2)CC1 (stereo not drawn) | 5.3% | -5.6 | 1.9% | -6.5 | 6.2%[0.00184 µM] | 2.3% | . | .
OC1CCN(Cc2cccc3ccccc23)CC1 | 24.9% | -5.0 | 23.0% | 0.3 | 9.5% | -20.7% | . | .
CCCCCCCCn1ccc(=N)cc1 | ? | -12.6 | 0.891µM* | 1.3 | 0.37µM* | -15.6% | 1.77µM* | 2.23µM*
CCCC(=O)Nc1cccc(NC(=O)c2cccc([N+](=O)[O-])c2C)c1 | 18.5% | 10.1 | 7.94µM* | -1.9 | -7.7% | -1.3% | 12.5µM* | -16.4%
Cc1cc(Cl)c2oc(C(=O)N3CCN(C(=O)c4ccco4)CC3)c(C)c2c1 | 6.5% | 65.3* | ? | 38.4* | ? | -5.9% | ? | -12.1%
COc1ccc(CN(C)C(C)C(=O)Nc2ccc(S(=O)(=O)N3CCCCC3)cc2)c(OC)c1 (stereo not drawn) | . | . | ? | . | . | -13.0% | . | .
Cc1ncc(C[n+]2csc(CCOP(=O)(O)O)c2C)c(N)n1 | -98.2% | . | . | . | -70.8% | . | . | .
SMILES | Pf growth 96h | Shiga toxin inh | HCV inh | Cycloheximide cs | Pf growth 48h | AMA1 RON2 block | HCV inh confirm | HCV host tox
Cc1cc(C)n(-c2ccc(C(=O)N3CCC(CO)(Cc4ccccc4)CC3)cc2)n1 | ? | 11.3 | 20.2% | 10.0 | ? | -9.4% | . | .
CCC(C)NC(=O)CSc1nc(-c2cccs2)cc(C(F)(F)F)n1 (stereo not drawn) | 5.22µM* | 23.1 | 4.47µM* | 8.2 | . | -5.9% | 19.9µM* | -35.9%
Cc1ccc2c(c1)c1c(n2CC(O)CNC2CCCCC2)CCCC1 (stereo not drawn) | 26.0% | -23.8 | 4.47µM* | -11.7 | 2.94µM* | ? | 12.5µM* | -96.6%
COc1ccc(NC(=O)CN(C)C(=O)Cn2cnc3c2c(=O)n(C)c(=O)n3C)cc1 | 18.5% | . | ? | . | -15.9% | 2.1% | . | .
c1ccc(-c2cccc(-c3ccccn3)n2)nc1 | 39.5% | 90.7* | 5.62µM* | 31.0* | 1.47µM* | -87.5% | 3.53µM* | 3.53µM*
N#Cc1c(SCC(N)=O)nsc1SCc1ccc(Cl)cc1 | -20.9% | -8.1 | -10.1% | 5.4 | ? | 10.8% | . | .
COc1ccc(NC(=O)Nc2cccc(Cl)c2Cl)c(OC)n1 | 9.28µM* | 12.2 | 2.82µM* | -1.2 | ? | -4.0% | ? | 17.1%
Cc1cnc(C(=O)N2CCN(c3ccc(C(F)(F)F)cn3)CC2)cn1 | 16.8% | 7.1 | 2.9% | 1.3 | 14.1% | 7.9% | . | .
COc1ccc(Cl)cc1NC(=O)C(C)OC(=O)C1=NNC(=O)CC1 (stereo not drawn) | -12.7% | . | ? | . | 22.0% | 0.0% | ? | -13.8%
O=C(Nc1ccc(F)cc1F)N1CCCN(c2ccc(C(F)(F)F)cn2)CC1 | 7.4% | -5.0 | 5.01µM* | -3.0 | 2.0% | 22.5% | 5.6µM* | 7.91µM*
CCCn1c(NC(=O)c2ccc([N+](=O)[O-])o2)nc2ccccc21 | ? | . | ? | . | ? | 30.8% | . | .
CC(C)(C)C1CCc2c(sc3ncn(N)c(=N)c23)C1 (stereo not drawn) | -29.4% | 40.0 | ? | 13.3* | 5.1% | 100.1% | 6.28µM* | ?
Cc1cc(C)c(NC(=S)NC(=O)c2ccccc2)cc1C | . | . | . | . | . | 44.2% | . | .
Cc1ccc(C(=O)N2CCC(N3CCC(C(=O)N4CCOCC4)CC3)CC2)cc1 | . | . | . | . | . | -10.3% | . | .
CN(C)c1ccc(-c2nnc(-c3cccs3)o2)cc1 | ? | 34.1 | 3.2% | 10.8 | 336.8% | 3.2% | . | .
COc1cccc(NC(=O)N(C)C[C@@H]2OCc3cnnn3CCCC(=O)N([C@H](C)CO)C[C@@H]2C)c1 | . | . | . | . | . | 5.8% | . | .
